Compounds without any hit were thinned out: in the full panel of roughly 83,000, 20% have a hit.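 How to read the values: 0–100, growth inhibition (40 = 60% inhibited); 0, no net growth; -100 to 0, cell death (-40 = 40% of starting cells died; -100 = all dead).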 Activity calls are given as the source filed them.

This assay relates to SR leukemia. Description: NCI-60 one-dose screen, 48 h (100 = growth as untreated, 0 = no growth, -100 = all killed). The settings on record: 10 µM unless noted. On the procedure: Growth inhibition of the SR human tumor cell line is measured as a screen for anti-cancer activity. Cells are grown in 96 well plates and exposed to the test compound for 48 hours. Compounds are tested at a single concentration, which is 10^-5 M for most compounds. The reported endpoint is percent growth (GI% or GIPRCNT), where numbers from 0 - 100% represent growth inhibition, and numbers from -100% - 0 represent cell death. For example, a value of 40 represents 60% growth inhibition. A value of 0 means no net growth occurred over the course of the experiment. A value of -40 indicates 40% of cells at the beginning of the experiment died by the end of the experiment. A value of -100 means all cells are dead at the end of the experiment.
NCI-60 Human Tumor Cell Lines Screen was performed using the standard one-dose NCI protocol, which is described in more detail at https://dtp.cancer.gov/discovery_development/nci-60/default.htm.
Compounds with GIPRCNT values below 10 were considered active. Activity score was based on GIPRCNT using the following formula: […]
Score is 0 for GIPRCNT values of 100 or above, 50 for GIPRCNT values of 0, and 100 for GIPRCNT values of -100.
As to `Cc1c(C(=O)Nc2nc(-c3ccccc3)cs2)nnn1-c1ccccc1Br`, the growth is 17% [50 µM] (inactive).
On to `COc1ccc(/C=C2\SC(=O)N(CN3CCN(c4cc5c(cc4F)c(=O)c(C(=O)O)cn5C4CC4)CC3)C2=O)cc1`, for which the growth is 102% (inactive).
The result for `CNc1ccc(Br)cc1-c1n[nH]c(=O)[nH]c1=O` reads 103% (inactive).
The figure for `COC(=O)C1C2CC3c4[nH]c5cc(OC)ccc5c4CCN3CC2CC(OC2CCCCO2)C1OC` (stereo not given) is 88.5% (inactive); for `CC(C)(C)[Si](C)(C)OC1[C@@H](O[Si](C)(C)C(C)(C)C)[C@@H](CNC(=O)NC(=O)C(F)(F)F)O[C@H]1n1cnc2c(NC(=O)Nc3ccccc3)ncnc21` (stereo not given in full) it is -41.9% (active).
The figure for `CC(=O)c1cc(C)c(OC(=O)c2ccccc2)c(C)c1` is 82.8% (inactive); for `Cc1ccc(S(=O)(=O)N(c2ccc(Cl)cc2)c2ccc(Br)cc2C(=O)O)cc1` it is 104% (inactive).
As to `O=C1CCC(N2C(=O)c3cccc(NCCOCCOCCNC(=O)c4cc5c(o4)C(=O)c4ccccc4C5=O)c3C2=O)C(=O)N1` (stereo not given), the growth was 9.2% (active).
On to `O=C1/C(=C/c2ccc(Cl)cc2)CN(Cc2cn(CCCNc3ccnc4cc(Cl)ccc34)nn2)C/C1=C\c1ccc(Cl)cc1`, for which the growth was -31.9% (active).
Take `O=C(c1ccccc1)C(Br)C(Br)c1cccc([N+](=O)[O-])c1` (stereo not given): the growth is -33.3% (active).
Consider `COC(=O)c1c2c(c(C)[n+]([O-])c1C)C(=O)C=C(NCc1ccc(F)cc1)C2=O`, for which the growth is 2.14% (active).
The figure for `C[C@@H](Oc1cc(-c2cnn(C3CC4(CNC4)C3)c2)cnc1N)c1c(Cl)ccc(F)c1Cl` is -24.6% (active).
The figure for `C[C@@H](Oc1cc(-c2cnn(C3CC4(CCNCC4)C3)c2)cnc1N)c1c(F)ccc(Cl)c1Cl` is -29.2% (active).
The figure for `CCOc1ccc(/C=N\N2CCCCCC2)cc1OCC` is 89.6% (inactive).
On to `Clc1ccccc1Nc1ccc2nnc(-c3ccncc3)n2n1`, for which the growth is 38.6% (inactive).
As for `CC(=O)N(CC(O)CO)c1c(I)c(C(=O)NCCO)c(I)c(C(=O)NCC(O)CO)c1I` (stereo not given), the growth was 77.2% (inactive).
In the case of `CC[Si](CC)(CC)OC1[C@@H](O[Si](CC)(CC)CC)[C@@H](CNC(=O)NC)O[C@H]1n1cnc2c(NC(=O)Nc3ccccc3)ncnc21` (stereo not given in full), the growth was 14.8% (inactive).
As for `CCCCCCCCCCCCCCn1c2ccccc2c2c3c(c4c5cc(OC)ccc5oc4c21)C(=O)NC3=O`, the growth is 114% (inactive).
With `Cc1ccc2nc(NC(=O)CSC(=S)N3CCN(C)CC3)sc2c1`, the growth was 138% (inactive).
The figure for `C=C[C@H]1C[C@@H]2C[C@@H]3[C@H]4C/C=C\C(=O)NCCCC5NC(=O)C(=C(O)/C=C/[C@@H]4CC(=O)[C@H]3[C@@H]2[C@H]1C)C5=O` (stereo not given in full) is -55.9% (active); for `CCN(c1ccc(C(=O)N2CCN(c3ccccc3)CC2)cc1)S(C)(=O)=O` it is 90.2% (inactive).
The figure for `c1ccc(-c2n(Cc3ccc4ccccc4n3)c3ccccc3[n+]2Cc2ccc3ccccc3n2)cc1` is -19.1% (active).
As for `CC1SC(c2ccc(Cl)cc2)N(CCc2cccs2)C1=O` (stereo not given), the growth was -1.75% (active).
With `O=[N+]([O-])c1cc2c(cc1Br)C1C(C3C2C(Cl)(Cl)C(Cl)=C(Cl)C3(Cl)Cl)C(Cl)(Cl)C(Cl)=C(Cl)C1(Cl)Cl` (stereo not given), the growth was 80.2% (inactive).
For the compound `O=C(CCc1nnc2sc(/C=C\c3ccccc3)nn12)c1nc2ccccc2[nH]1`, the growth was 63.5% (inactive).
On to `COc1ccc(-c2c3c(N)c4c(nc3nc3c2c(C)nn3-c2ccccc2)CCCCC4)cc1`, for which the growth is 54.1% (inactive).
For the compound `CCCCc1ccc(C(O)(CCN2CC3CCC(CC3)C2)c2ccccc2)cc1` (stereo not given), the growth was 68% (inactive).
The figure for `COc1ccc(/C=N/OCC(O)CNCc2ccccc2)cc1OC1CCCC1` (stereo not given) is 87% (inactive); for `O=C1C=CC(=O)N1CCCCCCCCCCN1C(=O)C=CC1=O` it is 29.1% (inactive).
Turning to `O=[N+]([O-])c1cc2c(cc1Br)-c1ccccc1C2`, the growth was 82.7% (inactive).
As to `O=C(N/N=C/c1ccc(OC(F)F)c(OC2CCCC2)c1)c1cnn2c1NC(c1ccccc1)C2` (stereo not given), the growth was 37.4% (inactive).
The figure for `Nc1cc2[nH]c(=O)c3ccccc3c2cc1Br` is 61.9% (inactive); for `Cc1c(NCC(=O)Nc2nc3ccccc3[nH]2)c(=O)n(-c2ccccc2)n1C` it is 92.4% (inactive).
The figure for `N#CC1=C(N)Oc2cc(N)ccc2C1c1ccc(F)cc1` (stereo not given) is 20.5% (inactive); for `CCOC(=O)C1=C(C)N2C(=NC3=C(CCCC/C3=C\c3ccccc3)C2c2ccccc2)S1` (stereo not given) it is 90.9% (inactive).
As to `CC(C)(C)[Si](C)(C)OC1[C@@H](CNC(=O)NC(=O)CCl)O[C@@H](n2cnc3c(N)ncnc32)[C@H]1O[Si](C)(C)C(C)(C)C` (stereo not given in full), the growth is -58.2% (active).
The result for `COc1ccc(C2OCC(C)(C)CO2)cc1OC` reads 100% (inactive); that for `COc1ccc(-n2ncc3c4nc(OC)c(S(=O)(=O)c5ccccc5)cc4ccc32)cc1`, 85.9% (inactive).
The figure for `Cc1nc(NN)c([N+](=O)[O-])c(NN)n1` is 73.5% (inactive).
Consider `CCOC(=O)c1[nH]c2cc(Cl)ccc2c1[C@@H](C(=O)NC(C)(C)C)N(CC)C(=O)CCCCC#Cc1cccc2c1CN(C1CCC(=O)NC1=O)C2=O` (stereo not given in full), for which the growth is 12.7% (inactive).

For the origin of these results see PubChem BioAssay (NCI).
